Measurements from PubChem BioAssay.
“And” between values parts separate entries of the source, which are not always exact repeats. Identical values can stand only once. The source made the active and inactive calls. No rule for the calls is given here.

Columns and labels:
[1] = kinase inhibitors against Plasmodium liver-stage infection, cell-based, known kinase inhibitor set, luminescence, hepatoma host viability (AID 624392); details: Plasmodium liver stage in hepatoma cells, luciferase luminescence, concentration not given here; liver cell % of control: measured here: host liver cell viability; parasite % of control: stronger effect = lower value;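 also: infected cells incubated roughly two days before readout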
[2] = modulators of glucocorticoid suppression of NF-kB, cell-based, luciferase, IL-1B stimulus, dexamethasone (AID 624486); details: NF-kB luciferase reporter, IL-1B + dexamethasone, luminescence; percent of negative control (+Dex): actives lie on both sides, concentration not given here; z-score: measured here: IL-1B alone, no Dex;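 as to percent of negative control (+Dex): 100% = mean signal of vehicle control wells on the plate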
[3] = molecular target: Cellular tumor antigen p53 (Homo sapiens) (UniProt P04637); assay: kinase inhibitors altering GFP-p53 stability in HPV16-positive cells, imaging, known kinase inhibitor set, EGFP/DsRed ratio (AID 1053116); details: stronger effect = higher value; EGFP object count: measured here: GFP-p53 positive objects count;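 also: cells exposed to compounds for 24 h at 37 °C before reading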
Sequence of Cellular tumor antigen p53 (Homo sapiens) (P04637 whole entry, looked up): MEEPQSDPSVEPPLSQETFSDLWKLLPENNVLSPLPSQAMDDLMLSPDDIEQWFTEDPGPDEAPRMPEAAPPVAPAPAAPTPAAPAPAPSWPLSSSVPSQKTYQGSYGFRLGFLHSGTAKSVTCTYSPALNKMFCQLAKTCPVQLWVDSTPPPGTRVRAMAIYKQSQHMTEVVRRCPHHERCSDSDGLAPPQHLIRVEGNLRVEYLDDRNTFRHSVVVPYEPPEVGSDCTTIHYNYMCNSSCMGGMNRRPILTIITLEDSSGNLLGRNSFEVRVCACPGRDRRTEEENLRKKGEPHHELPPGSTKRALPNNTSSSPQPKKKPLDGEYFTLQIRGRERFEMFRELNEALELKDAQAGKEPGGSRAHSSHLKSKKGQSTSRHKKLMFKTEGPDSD

[4] = IRF3 reporter activation in THP-1 macrophages, cell-based, PMA-stimulated THP-1, luminescence (AID 1053176); details: PMA-differentiated THP-1, IRF3 reporter luminescence; stronger effect = higher value

Row | SMILES | liver cell % of control [1] | parasite % of control [1] | percent of negative control (+Dex) [2] | z-score [2] | EGFP object count [3] | EGFP/DsRed ratio [3] | fraction signal [4]
1 | COc1ccc(O)c(C(=O)c2ccc(C(=O)NC3CCCNCC3NC(=O)c3ccncc3)cc2)c1F (stereo not given) | 115% | 83.5% (inactive) | 68.5% (active) | -3.04 | 10.5 | 0.105 (inactive) | 0.0035 (inactive)
2 | O=C1NC(=NCc2ccccc2Br)SC1=Cc1ccc2ncccc2c1 | 130% | 32.9% (inactive) | 85.5% (inactive) | -0.56 | 8 | 0.253 (inactive) | -0.0095 (inactive)
3 | COc1cccc(C(=O)c2sc(Nc3ccc(N4CCN(C(C)C)CC4)cc3)nc2N)c1 | 86.7% | 389% (inactive) | 112% (inactive) | 1.07 | 2.5 | 0.139 (inactive) | -0.02 (inactive)
4 | N#Cc1cccc(C(=O)c2cnn(-c3ccc(F)cc3)c2N)c1 | 102% | 61.7% (inactive) | 114% (inactive) | 2.75 | 4.5 | 0.122 (inactive) | 0.01 (inactive)
5 | Nc1[nH]nc2nc(-c3cccs3)cc(C(F)(F)F)c12 | 104% | 41.7% (inactive) | 73% (active) | -2.23 | 4 | 0.138 (inactive) | -0.0165 (inactive)
6 | COc1cc[nH]c1C=C1C(=O)Nc2ccc(F)c(C#CC3(O)CCNCC3)c21 | 70.4% | 10.7% (inactive) | 108% (inactive) | -2.18 | 467 | 3.03 (inactive) | -0.005 (inactive)
7 | Cn1c(=O)c(Oc2ccc(F)cc2F)cc2cnc(NCCS(C)(=O)=O)nc21 | 117% | 60.7% (inactive) | 101% (inactive) | 0.95 | 1 | 0.00515 (inactive) | 0.0015 (inactive)
8 | Cn1cc(C2=C(c3c4n(c5ccccc35)CCCC4)C(=O)NC2=O)c2ccccc21 | 77.8% | 85.7% (inactive) | 100% (inactive) | 0.55 | 5.5 | 0.0663 (inactive) | 0.0055 (inactive)
9 | Nc1c(C(=O)c2ccc(-c3cccnc3)cc2)cnn1-c1ccc(F)cc1 | 93.2% | 36.7% (inactive) | 112% (inactive) | 0.835 | 5.5 | 0.226 (inactive) | -0.0025 (inactive)
10 | Cn1c(=O)c(Oc2ccc(F)cc2F)cc2cnc(NC3CCC(O)CC3)nc21 (stereo not given) | 112% | 60.3% (inactive) | 85% (inactive) | -0.62 | 5 | 0.154 (inactive) | -0.0095 (inactive)
11 | O=C1NC(=NC2CC2c2ccccc2)SC1=Cc1ccc2ncccc2c1 (stereo not given) | 193% | 10.6% (inactive) | 64% (active) | -4.3 | 3 | 0.221 (inactive) | -0.0115 (inactive)
12 | Cc1cccc2c(C3=C(c4cn(C)c5ccccc45)C(=O)NC3=O)cn(C)c12 | 91.7% | 45.3% (inactive) | 98.5% (inactive) | -1.08 | 24 | 0.241 (inactive) | -0.0115 (inactive)
13 | COc1cc[nH]c1C=C1C(=O)Nc2ccc([N+](=O)[O-])c(N3CCC(O)C3)c21 (stereo not given) | 102% | 15.7% (inactive) | 29.5% (active) | -7.83 | 3.5 | 0.0609 (inactive) | -0.018 (inactive)
14 | Cn1cc(C2=C(c3cccc([N+](=O)[O-])c3)C(=O)NC2=O)c2ccccc21 | 86.9% | 3.57% (inactive) | 106% (inactive) | -2.63 | 14 | 0.255 (inactive) | 0.0015 (inactive)
15 | CNCC1CCn2c(c(C3=C(c4cn(C)c5ccccc45)C(=O)NC3=O)c3ccccc32)C1 (stereo not given) | 101% | 45.7% (inactive) | 94.5% (inactive) | -0.52 | 1 | 0.0128 (inactive) | -0.0115 (inactive)
16 | O=C1NC(=NCc2ccccc2)SC1=Cc1ccc2ncccc2c1 | 99.5% | 34.9% (inactive) | 92.5% (inactive) | -0.26 | 7 | 0.173 (inactive) | -0.003 (inactive)
17 | Cn1cc(C2=C(c3c4n(c5ccccc35)CCN(C(N)=S)C4)C(=O)NC2=O)c2ccccc21 | 94.5% | 22.4% (inactive) | 110% (inactive) | -0.965 | 36.5 | 0.211 (inactive) | -0.007 (inactive)
18 | Cn1cc(C2=C(c3c4n(c5ccccc35)CCCCC4)C(=O)NC2=O)c2ccccc21 | 80.1% | 66.1% (inactive) | 100% (inactive) | -0.31 | 7 | 0.223 (inactive) | -0.005 (inactive)
19 | O=C1NC(=NCC(CO)c2ccccc2)SC1=Cc1ccc2ncccc2c1 (stereo not given) | 106% | 72.5% (inactive) | 86% (inactive) | -0.105 | 0.5 | 0.00131 (inactive) | 0.006 (inactive)
20 | Cn1c(=O)c(Oc2ccc(F)cc2F)cc2cnc(NCC(C)(C)O)nc21 | 102% | 62.1% (inactive) | 101% (inactive) | -0.01 | 4 | 0.146 (inactive) | -0.001 (inactive)

Row | SMILES | liver cell % of control [1] | parasite % of control [1] | percent of negative control (+Dex) [2] | z-score [2] | EGFP object count [3] | EGFP/DsRed ratio [3] | fraction signal [4]
21 | Nc1c(C(=O)c2cccc(CCC3(O)CCCC3)c2)cnn1-c1ccc(F)cc1 | 112% | 81% (inactive) | 105% (inactive) | -0.24 | 2.5 | 0.0989 (inactive) | -0.0005 (inactive)
22 | Cn1cc(C2=C(c3cn(C)c4cc(N)ccc34)C(=O)NC2=O)c2ccccc21 | 85.5% | 26.4% (inactive) | 96% (inactive) | -2.26 | 41.5 | 0.462 (inactive) | -0.0115 (inactive)
23 | Cn1cc(C2=C(c3c[nH]c4ccccc34)C(=O)NC2=O)c2ccccc21 | 85.3% | 60.7% (inactive) | 101% (inactive) | -1.61 | 73 | 0.286 (inactive) | 0.0015 (inactive)
24 | Cn1c(=O)c(Oc2ccc(F)cc2F)cc2cnc(NC3CCS(=O)(=O)CC3)nc21 | 106% | 43.3% (inactive) | 97.5% (inactive) | 0.51 | 5 | 0.324 (inactive) | 0.001 (inactive)
25 | Cn1cc(C2=C(c3cn(CCCCCO)c4ccccc34)C(=O)NC2=O)c2ccccc21 | 97.8% | 31.3% (inactive) | 101% (inactive) | -1.23 | 18.5 | 0.347 (inactive) | -0.0115 (inactive)
26 | COc1ccccc1C(=O)c1cnc(NC2CCN(S(C)(=O)=O)CC2)nc1N | 100% | 96.6% (inactive) | 85% (inactive) | -1.16 | 5 | 0.0796 (inactive) | 0.0015 (inactive)
27 | O=C1NC(=NCc2ccccn2)SC1=Cc1ccc2ncccc2c1 | 105% | 37.5% (inactive) | 94% (inactive) | 0.165 | 6.5 | 0.264 (inactive) | 0.01 (inactive)
28 | Cn1cc(C2=C(c3cccc(N)c3)C(=O)NC2=O)c2ccccc21 | 102% | 14.9% (inactive) | 124% (active) | -1.23 | 23.5 | 0.303 (inactive) | -0.005 (inactive)
29 | O=C1NC(=NCc2cccs2)SC1Cc1ccc2ncccc2c1 (stereo not given) | 108% | 12.8% (inactive) | 96% (inactive) | -0.14 | 2.5 | 0.109 (inactive) | 0.0035 (inactive)
30 | Cn1c(=O)c(Cc2ccccc2F)cc2cnc(NC3CCOCC3)nc21 | 106% | 64.6% (inactive) | 107% (inactive) | 0.55 | 2.5 | 0.0998 (inactive) | 0.0035 (inactive)
31 | CNCCCn1cc(C2=C(c3cn(C)c4ccccc34)C(=O)NC2=O)c2ccccc21 | 82% | 60.5% (inactive) | 102% (inactive) | 0.035 | 2.5 | 0.00316 (inactive) | -0.0095 (inactive)
32 | Cn1cc(C2=C(c3cn(C)c4ccccc34)C(=O)NC2=O)c2ccccc21 | 115% | 66.6% (inactive) | 110% (inactive) | -0.485 | 25.5 | 0.17 (inactive) | -0.001 (inactive)
33 | Cn1cc(C2=C(c3ccsc3)C(=O)NC2=O)c2ccccc21 | 108% | 30% (inactive) | 92.5% (inactive) | -0.045 | 3.5 | 0.27 (inactive) | -0.0155 (inactive)
34 | COc1cc[nH]c1C=C1C(=O)Nc2ccc(F)c(C#CC3(O)CCOCC3)c21 | 128% | 1.61% (active) | 122% (inactive) | -1.81 | 6 | 0.109 (inactive) | -0.0095 (inactive)
35 | Cc1ccccc1C1=C(c2cn(C)c3ccccc23)C(=O)NC1=O | 136% | 37% (inactive) | 96% (inactive) | -1.4 | 22 | 0.4 (inactive) | 0.0035 (inactive)
36 | COc1cc(F)c(F)cc1C(=O)c1cnc(NC2CCN(S(C)(=O)=O)CC2)nc1N | 107% | 392% (inactive) | 79% (inactive) | -1.08 | 1 | 0.11 (inactive) | -0.003 (inactive)
37 | O=C1NC(=NC(CO)Cc2ccccc2)SC1=Cc1ccc2ncccc2c1 (stereo not given) | 107% and 106% | 258% (inactive) and 60% (inactive) | 91.5% (inactive) and 102% (inactive) | -0.515 and 0.03 | 6.5 and 4 | 0.117 (inactive) and 0.195 (inactive) | -0.0075 (inactive) and -0.0115 (inactive)
38 | Cn1cc(C2=C(c3cn(C)c4c([N+](=O)[O-])cccc34)C(=O)NC2=O)c2ccccc21 | 78.7% | 22.7% (inactive) | 102% (inactive) | -0.03 | 18.5 | 0.137 (inactive) | -0.005 (inactive)
39 | COc1cccc(C2=C(c3cn(C)c4ccc(Cl)cc34)C(=O)NC2=O)c1 | 197% | 11.6% (inactive) | 139% (inactive) | 0.245 | 13.5 | 0.277 (inactive) | -0.0075 (inactive)
40 | Nc1c(C(=O)c2cccc(C#CCO)c2)cnn1-c1ccc(F)cc1 | 100% | 58.9% (inactive) | 108% (inactive) | 1.13 | 1.5 | 0.0236 (inactive) | 0.008 (inactive)
